# Test results: PubChem BioAssay (EPA / NIEHS)
# The source made the active and inactive calls. Rule for the calls: active = hit-call score of the fitted dose curve at least 0.9, where 1 is the maximum; inactive = score below 0.9.
# Read-out: Interferon-gamma inducible Protein 10 (IP10), CXCL10 (gene 3627)
# Assay: BSK_KF3CT_IP10: BioMAP Diversity Plus: KF3CT Assay for Interferon-gamma inducible Protein 10 (IP10) Biomarker Activity (AID 2283068)
# Conditions: primary human keratinocytes with fibroblasts; actives raise or lower the signal
# Procedure: BSK_KF3CT is a cell-based, multiplexed-readout assay that uses keratinocytes and foreskin fibroblasts, a human skin primary cell co-culture, with measurements taken at 24 hours after chemical dosing in a 96-well plate.BSK_KF3CT_IP10 is an assay component measured in the BSK_KF3CT assay. It measures IP-10 antibody related to regulation of gene expression using ELISA technology.Data from the assay component BSK_KF3CT_IP10 was analyzed into 1 assay endpoint. This assay endpoint, BSK_KF3CT_IP10, was analyzed with bidirectional fitting relative to DMSO as the negative control and baseline of activity. Using a type of binding reporter, gain or loss-of-signal activity can be used to understand changes in the signaling as they relate to the gene CXCL10. Furthermore, this assay endpoint can be referred to as a primary readout, because this assay has produced multiple assay endpoints where this one serves a signaling function. To generalize the intended target to other relatable targets, this assay endpoint is annotated to the cytokine intended target family, where the subfamily is chemotactic factor.
# The levels of cell surface (or secreted, indicated by the prefix "s") biomarker endpoints were measured by ELISA. Overt cytotoxicity to cells in confluent adherent cultures (all systems other than the BT system) was assessed by measuring total protein levels using sulforhodamine B (SRB) staining in parallel cultures at the time of biomarker measurements, indicated as SRB endpoints. For proliferation assays for adherent cell types, individual cell types are cultured at sub-confluence and relative cell numbers quantified by SRB staining at time points optimized for each system (48 h: 3C and CASM3C systems; 72 h: BT and HDF3CGF systems; 96 h: SAg system). SRB was performed by staining cells with 0.1% SRB after fixation with 10% TCA and reading wells at 560 nm.Viability and proliferation of PBMC (T cells) was quantified by Alamar Blue reduction for the SAg and BT systems. For PBMC viability (referred to as PBMC Cytotoxicity within the assay endpoint names), cells were plated (75,000/well in a 96-well plate) and then chemical samples added for 1 h before addition of activators, SEB and TSST-1 (20 ng/mL final concentration each). Cells were incubated for 90 h. Then, Alamar Blue (20 uL/well) (Invitrogen, Cat DAL1100) was added for 6 h, and the plates were read with a fluorescence microplate reader at 546/580 nm (excitation/emission). For PBMC proliferation, cells were plated and activated as above but incubated for only 16 h prior to addition of Alamar Blue. Plates were read after 6 h.
Structure (SMILES),AC50,outcome
N#CCCC(Br)(C#N)CBr (stereo not given),33.1 µM (active),–
CCOP(=O)(OCC)SCCSCC,–,inactive
O=[N+]([O-])c1cccc2ccccc12,–,inactive
Cc1cc(C)cc(C)c1,–,inactive
CC(C)(C)c1ccccc1O,–,inactive
Oc1cc(Cl)c(Cl)cc1Cl,–,inactive
Oc1c(Cl)cc(Cl)cc1Cl,–,inactive
[Cl][Sn]([c]1ccccc1)([c]1ccccc1)[c]1ccccc1,0.14 µM (active),–
O=c1oc2ccccc2c(O)c1C(CC(O)c1ccc(-c2ccc(Br)cc2)cc1)c1ccccc1 (stereo not given),8.62 µM (active),–
OCCCCO,–,inactive
Cc1c([N+](=O)[O-])c(C)c([N+](=O)[O-])c(C(C)(C)C)c1[N+](=O)[O-],32.4 µM (active),–
Cc1ccccc1OP(=O)(Oc1ccccc1C)Oc1ccccc1C,14.7 µM (active),–
O=C(O)C1(c2ccc3c(c2)OC[C@H](Cc2ccc(-c4ccccc4)cc2)[C@H]3O)CCCC1,9.87 µM (active),–
CC1(C)[C@H](C(=O)O[C@H](C#N)c2cccc(Oc3ccccc3)c2)[C@@H]1/C=C(\Cl)C(F)(F)F,–,inactive
CC(C)N(C(=O)CCl)c1ccccc1,20 µM (active),–
c1ccc(-c2cccc(-c3ccccc3)c2)cc1,–,inactive
Cc1cc(Cl)ccc1OC(C)C(=O)O (stereo not given),–,inactive
CCCCN(CCCC)C(=S)[S-].CCCCN(CCCC)C(=S)[S-].[Ni+2],–,inactive
CCOC(=O)C(SP(=S)(OC)OC)c1ccccc1 (stereo not given),–,inactive
C#CCOC(=O)/C=C(C)/C=C/CC(C)CCCC(C)C (stereo not given),–,inactive

Structure (SMILES),AC50,outcome
CCCCCCCCCCCCN(C)C,–,inactive
CC(C)(COCC1CO1)COCC1CO1 (stereo not given),–,inactive
CCCCCCCCCCCCc1cccc(S(=O)(=O)O)c1,16.5 µM (active),–
CN(C)C(=S)S,–,inactive
CCC(C)(C#N)N=NC(C)(C#N)CC (stereo not given),–,inactive
C=CC(Cl)CCl (stereo not given),–,inactive
CCOP(=O)(OCC)OC(=CCl)c1ccc(Cl)cc1Cl,32.8 µM (active),–
O=C(Cc1ccccc1)OCCc1ccccc1,–,inactive
Cc1cccc(OP(=O)(Oc2cccc(C)c2)Oc2cccc(C)c2)c1,–,inactive
O=C(O)COc1cc(Cl)c(Cl)cc1Cl,–,inactive
Oc1cccc(-c2ccccc2)c1,–,inactive
CCOP(=S)(OCC)OP(=S)(OCC)OCC,–,inactive
O=[N+]([O-])c1ccc(Nc2ccccc2)cc1,–,inactive
Nc1ccc(N)cc1,–,inactive
CC(C)=CC1C(C(=O)OCc2cccc(Oc3ccccc3)c2)C1(C)C (stereo not given),–,inactive
OCCN(CCO)CCO,–,inactive
Oc1ccc(Cc2ccc(O)cc2)cc1,–,inactive
c1ccc2sc(SNC3CCCCC3)nc2c1,–,inactive
Cc1ccc(OP(=O)(Oc2ccc(C)cc2C)Oc2ccc(C)cc2C)c(C)c1,–,inactive
O=C(N[C@H]1CN2CCC1CC2)c1ccc2c(c1)OCCO2,–,inactive
